# Experimental data: the supplement of paper PMC8728848
# Shown is part of a subset that was picked to be rich in the strongest signals.
# B1: LlpB (Pseudomonas fluorescens) (protein)
# chain: MGSSHHHHHHSSGLVPRGSHMASSGFRIILFNSANNGTAILPPRNCLVAGQYLESPSKRYKLILEADGNLRLYDNGVPIWVADSSVPYTYVDNRPNTNLVTCFYMQGSAFLVDRVGSRTWATIGDWIDGAADRAYLQVQDDGNVVVVDGVPRWARFGFTPAALPNRGVFYPDHGTGPLPSFPVWSWTF
# Tests used:
# Test in all cases: glycan array binding signal (z-score within array); higher = stronger binding
# Conditions in all cases: glycan notation: IUPAC condensed, linker removed
# Fuc(a1-2)Gal = target: Fuc(a1-2)Gal
# Method in brief: (§1)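 The binding signal is a Z-score computed within each array and averaged over linkers. Arrays of the same protein sequence at different concentrations or buffers were also averaged together. Data originate from 3228 arrays in the Consortium for Functional Glycomics database, kept only where the protein sequence was available.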
# Fuc(a1-2)Gal(b1-3)GalNAc = target: Fuc(a1-2)Gal(b1-3)GalNAc
# Method in brief: as §1
# [1] = target: Fuc(a1-2)Gal(b1-3)GlcNAc(b1-2)Man(a1-3)[Fuc(a1-2)Gal(b1-3)GlcNAc(b1-2)Man(a1-6)]Man(b1-4)GlcNAc(b1-4)[Fuc(a1-6)]GlcNAc
# Method in brief: as §1
# [2] = target: Fuc(a1-2)Gal(b1-4)GlcNAc(b1-3)Gal(b1-4)GlcNAc(b1-3)Gal(b1-4)GlcNAc
# Method in brief: as §1
# [3] = target: Fuc(a1-2)Gal(b1-4)GlcNAc(b1-3)[Fuc(a1-3)[Gal(b1-4)]GlcNAc(b1-6)]Gal(b1-4)Glc
# Method in brief: as §1
# [4] = target: Fuc(a1-2)Gal(b1-4)[Fuc(a1-3)]GlcNAc(b1-3)[Neu5Ac(a2-6)Gal(b1-4)GlcNAc(b1-6)]Gal(b1-4)Glc
# Method in brief: as §1
# [5] = target: Fuc(a1-2)[GalNAc(a1-3)]Gal(b1-4)Glc
# Method in brief: as §1
# [6] = target: Fuc(a1-3)[Gal(b1-4)]GlcNAc(b1-3)Gal(b1-4)[Fuc(a1-3)]GlcNAc
# Method in brief: as §1
# [7] = target: Gal(a1-3)Gal(b1-3)GlcNAc(b1-2)Man
# Method in brief: as §1
# Gal(b1-3)GlcNAc = target: Gal(b1-3)GlcNAc
# Method in brief: as §1
# [8] = target: Gal(b1-3)GlcNAc(b1-3)Gal(b1-4)GlcNAc
# Method in brief: as §1
# [9] = target: Gal(b1-3)GlcNAc(b1-3)Gal(b1-4)[Fuc(a1-3)]GlcNAc
# Method in brief: as §1
# Gal(b1-4)GlcNAc(b1-2)Man = target: Gal(b1-4)GlcNAc(b1-2)Man
# Method in brief: as §1
# [10] = target: Gal(b1-4)GlcNAc(b1-2)Man(a1-3)[Man(a1-6)]Man(b1-4)GlcNAc(b1-4)GlcNAc
# Method in brief: as §1
# [11] = target: Gal(b1-4)GlcNAc(b1-2)Man(a1-6)Man(b1-4)GlcNAc(b1-4)GlcNAc
# Method in brief: as §1
# [12] = target: Gal(b1-4)GlcNAc(b1-3)Gal(b1-3)GalNAc
# Method in brief: as §1
# [13] = target: Gal(b1-4)GlcNAc(b1-3)Gal(b1-4)GlcNAc(b1-3)Gal(b1-4)GlcNAc(b1-2)Man(a1-3)[Gal(b1-4)GlcNAc(b1-3)Gal(b1-4)GlcNAc(b1-3)Gal(b1-4)GlcNAc(b1-2)Man(a1-6)]Man(b1-4)GlcNAc(b1-4)[Fuc(a1-6)]GlcNAc
# Method in brief: as §1
# [14] = target: Gal3S(b1-4)[Fuc(a1-3)]GlcNAc
# Method in brief: as §1
# Gal6S(b1-4)Glc = target: Gal6S(b1-4)Glc
# Method in brief: as §1
# [15] = target: GlcA3S(b1-3)Gal(b1-4)GlcNAc(b1-3)Gal(b1-4)Glc
# Method in brief: as §1
# [16] = target: GlcNAc(b1-2)Man(a1-3)[GlcNAc(b1-4)][GlcNAc(b1-2)Man(a1-6)]Man(b1-4)GlcNAc(b1-4)[Fuc(a1-6)]GlcNAc
# Method in brief: as §1
# [17] = target: GlcNAc(b1-2)[GlcNAc(b1-4)]Man(a1-3)[GlcNAc(b1-4)][GlcNAc(b1-2)[GlcNAc(b1-6)]Man(a1-6)]Man(b1-4)GlcNAc(b1-4)[Fuc(a1-6)]GlcNAc
# Method in brief: as §1
# [18] = target: GlcNAc(b1-2)[GlcNAc(b1-6)]Man(a1-6)[GlcNAc(b1-2)Man(a1-3)]Man(b1-4)GlcNAc(b1-4)GlcNAc
# Method in brief: as §1
# GlcNAc(b1-3)Gal(b1-4)Glc = target: GlcNAc(b1-3)Gal(b1-4)Glc
# Method in brief: as §1
# [19] = target: GlcNAc(b1-3)Gal(b1-4)GlcNAc(b1-3)Gal(b1-4)GlcNAc(b1-2)[GlcNAc(b1-3)Gal(b1-4)GlcNAc(b1-3)Gal(b1-4)GlcNAc(b1-6)]Man(a1-6)[GlcNAc(b1-3)Gal(b1-4)GlcNAc(b1-3)Gal(b1-4)GlcNAc(b1-2)Man(a1-3)]Man(b1-4)GlcNAc(b1-4)[Fuc(a1-6)]GlcNAc
# Method in brief: as §1
# [20] = target: GlcNAc(b1-3)Gal(b1-4)GlcNAc(b1-6)[Gal(b1-3)]GalNAc
# Method in brief: as §1
# [21] = target: GlcNAc(b1-3)Gal(b1-4)GlcNAc(b1-6)[GlcNAc(b1-3)]Gal(b1-4)GlcNAc
# Method in brief: as §1
# GlcNAc(b1-3)Man = target: GlcNAc(b1-3)Man
# Method in brief: as §1
# [22] = target: GlcNAc(b1-3)[GlcNAc(b1-6)]Gal(b1-4)GlcNAc
# Method in brief: as §1
# Kdn(a2-3)Gal(b1-4)Glc = target: Kdn(a2-3)Gal(b1-4)Glc
# Method in brief: as §1
# MurNAc(b1-4)GlcNAc = target: MurNAc(b1-4)GlcNAc
# Method in brief: as §1
# [23] = target: Neu5Ac(a2-3)Gal(b1-3)GalNAc(b1-4)[Neu5Ac(a2-3)]Gal(b1-4)Glc
# Method in brief: as §1
# [24] = target: Neu5Ac(a2-3)Gal(b1-3)GalNAc(b1-4)[Neu5Ac(a2-8)Neu5Ac(a2-3)]Gal(b1-4)Glc
# Method in brief: as §1
# [25] = target: Neu5Ac(a2-3)Gal(b1-3)GlcNAc(b1-2)Man
# Method in brief: as §1
# [26] = target: Neu5Ac(a2-3)Gal(b1-3)[Fuc(a1-4)]GlcNAc
# Method in brief: as §1
# Neu5Ac(a2-3)Gal(b1-4)Glc = target: Neu5Ac(a2-3)Gal(b1-4)Glc
# Method in brief: as §1
# [27] = target: Neu5Ac(a2-3)Gal(b1-4)GlcNAc(b1-2)Man(a1-3)[Neu5Ac(a2-3)Gal(b1-4)GlcNAc(b1-2)Man(a1-6)]Man(b1-4)GlcNAc(b1-4)[Fuc(a1-6)]GlcNAc
# Method in brief: as §1
# [28] = target: Neu5Ac(a2-3)Gal(b1-4)GlcNAc(b1-2)[Neu5Ac(a2-3)Gal(b1-4)GlcNAc(b1-4)]Man(a1-3)[GlcNAc(b1-4)][Neu5Ac(a2-3)Gal(b1-4)GlcNAc(b1-2)[Neu5Ac(a2-3)Gal(b1-4)GlcNAc(b1-6)]Man(a1-6)]Man(b1-4)GlcNAc(b1-4)GlcNAc
# Method in brief: as §1
# [29] = target: Neu5Ac(a2-3)Gal(b1-4)GlcNAc(b1-2)[Neu5Ac(a2-3)Gal(b1-4)GlcNAc(b1-6)]Man(a1-6)[Neu5Ac(a2-3)Gal(b1-4)GlcNAc(b1-2)Man(a1-3)][GlcNAc(b1-4)]Man(b1-4)GlcNAc(b1-4)GlcNAc
# Method in brief: as §1
# [30] = target: Neu5Ac(a2-3)Gal(b1-4)GlcNAc(b1-3)Gal(b1-4)GlcNAc(b1-3)[Neu5Ac(a2-3)Gal(b1-4)GlcNAc(b1-3)Gal(b1-4)GlcNAc(b1-6)]GalNAc
# Method in brief: as §1
# [31] = target: Neu5Ac(a2-3)Gal(b1-4)GlcNAc(b1-3)GalNAc
# Method in brief: as §1
# [32] = target: Neu5Ac(a2-3)Gal(b1-4)GlcNAc(b1-3)[Neu5Ac(a2-3)Gal(b1-4)GlcNAc(b1-6)]GalNAc
# Method in brief: as §1
# [33] = target: Neu5Ac(a2-3)Gal(b1-4)[Fuc(a1-3)]GlcNAc(b1-3)GalNAc
# Method in brief: as §1
# [34] = target: Neu5Ac(a2-6)Gal(b1-4)GlcNAc(b1-2)Man(a1-3)[Man(a1-6)]Man(b1-4)GlcNAc(b1-4)GlcNAc
# Method in brief: as §1
# [35] = target: Neu5Ac(a2-6)Gal(b1-4)GlcNAc(b1-2)Man(a1-3)[Neu5Ac(a2-6)Gal(b1-4)GlcNAc(b1-2)Man(a1-6)]Man(b1-4)GlcNAc(b1-4)[Fuc(a1-6)]GlcNAc
# Method in brief: as §1
# [36] = target: Neu5Ac(a2-6)Gal(b1-4)GlcNAc(b1-3)Gal(b1-4)GlcNAc(b1-2)Man(a1-3)[Neu5Ac(a2-6)Gal(b1-4)GlcNAc(b1-3)Gal(b1-4)GlcNAc(b1-2)Man(a1-6)]GalNAc
# Method in brief: as §1
# [37] = target: Neu5Ac(a2-6)Gal(b1-4)GlcNAc(b1-3)Gal(b1-4)GlcNAc(b1-3)GalNAc
# Method in brief: as §1
# [38] = target: Neu5Ac(a2-6)GalNAc(b1-4)GlcNAc
# Method in brief: as §1
# [39] = target: Neu5Ac(a2-6)GlcNAc(b1-4)GlcNAc(b1-4)GlcNAc
# Method in brief: as §1
# [40] = target: Neu5Ac(a2-8)Neu5Ac(a2-3)Gal(b1-3)GalNAc(b1-4)[Neu5Ac(a2-3)]Gal(b1-4)Glc
# Method in brief: as §1
# [41] = target: Neu5Ac(a2-8)Neu5Ac(a2-3)Gal(b1-4)GlcNAc
# Method in brief: as §1
# [42] = target: Neu5Ac(a2-8)Neu5Ac(a2-3)[Gal(b1-3)GalNAc(b1-4)]Gal(b1-4)Glc
# Method in brief: as §1
# [43] = target: Neu5Ac9Ac(a2-3)Gal(b1-3)GlcNAc
# Method in brief: as §1
# Neu5Gc(a2-3)Gal(b1-4)Glc = target: Neu5Gc(a2-3)Gal(b1-4)Glc
# Method in brief: as §1
binder,measurement,setting,value
B1,glycan array binding signal (z-score),Fuc(a1-2)Gal,-0.044
same,glycan array binding signal (z-score),Fuc(a1-2)Gal(b1-3)GalNAc,-0.631
same,glycan array binding signal (z-score),[1],-0.114
same,glycan array binding signal (z-score),[2],2.58
same,glycan array binding signal (z-score),[3],-0.33
same,glycan array binding signal (z-score),[4],0.032
same,glycan array binding signal (z-score),[5],-0.54
same,glycan array binding signal (z-score),[6],1.4
same,glycan array binding signal (z-score),[7],0.466
same,glycan array binding signal (z-score),Gal(b1-3)GlcNAc,0.344
same,glycan array binding signal (z-score),[8],0.129
same,glycan array binding signal (z-score),[9],0.523
same,glycan array binding signal (z-score),Gal(b1-4)GlcNAc(b1-2)Man,3.72
same,glycan array binding signal (z-score),[10],0.362
same,glycan array binding signal (z-score),[11],-0.158
same,glycan array binding signal (z-score),[12],-0.092
same,glycan array binding signal (z-score),[13],2.11
same,glycan array binding signal (z-score),[14],-1.03
same,glycan array binding signal (z-score),Gal6S(b1-4)Glc,-1.15
same,glycan array binding signal (z-score),[15],-1.73
same,glycan array binding signal (z-score),[16],1.22
same,glycan array binding signal (z-score),[17],-0.095
same,glycan array binding signal (z-score),[18],0.893
same,glycan array binding signal (z-score),GlcNAc(b1-3)Gal(b1-4)Glc,-0.719
same,glycan array binding signal (z-score),[19],0.375
same,glycan array binding signal (z-score),[20],1.38
same,glycan array binding signal (z-score),[21],-0.837
same,glycan array binding signal (z-score),GlcNAc(b1-3)Man,0.669
same,glycan array binding signal (z-score),[22],-0.461
same,glycan array binding signal (z-score),Kdn(a2-3)Gal(b1-4)Glc,3.03
same,glycan array binding signal (z-score),MurNAc(b1-4)GlcNAc,2.54
same,glycan array binding signal (z-score),[23],2.9
same,glycan array binding signal (z-score),[24],-1.93
same,glycan array binding signal (z-score),[25],2.63
same,glycan array binding signal (z-score),[26],2.3
same,glycan array binding signal (z-score),Neu5Ac(a2-3)Gal(b1-4)Glc,2.98
same,glycan array binding signal (z-score),[27],-0.332
same,glycan array binding signal (z-score),[28],1.21
same,glycan array binding signal (z-score),[29],-0.505
same,glycan array binding signal (z-score),[30],-0.12
same,glycan array binding signal (z-score),[31],-0.794
same,glycan array binding signal (z-score),[32],-0.411
same,glycan array binding signal (z-score),[33],0.993
same,glycan array binding signal (z-score),[34],2.88
same,glycan array binding signal (z-score),[35],3.58
same,glycan array binding signal (z-score),[36],2.6
same,glycan array binding signal (z-score),[37],-0.312
same,glycan array binding signal (z-score),[38],-0.182
same,glycan array binding signal (z-score),[39],2.47
same,glycan array binding signal (z-score),[40],2.81
same,glycan array binding signal (z-score),[41],-1.02
same,glycan array binding signal (z-score),[42],-1.03
same,glycan array binding signal (z-score),[43],-0.008
same,glycan array binding signal (z-score),Neu5Gc(a2-3)Gal(b1-4)Glc,0.956
